This is part of a sample that, as a whole, favours compounds with a hit. Of some 83,000 tested, about 20% had one in any assay.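 96-well plates, one dose, 48 hours. Percent growth reported; active if below 10.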 A number with no mark means an inactive call. Activity calls are given as the source filed them.
What follows are molecules tested on COLO 205 colon (assay: NCI-60 one-dose screen, 48 h (100 = growth as untreated, 0 = no growth, -100 = all killed)). Conditions: 10 µM unless noted.
Experimental: Cells are grown in 96 well plates and exposed to the test compound for 48 hours. Compounds are tested at a single concentration, which is 10^-5 M for most compounds. The reported endpoint is percent growth (GI% or GIPRCNT), where numbers from 0 - 100% represent growth inhibition, and numbers from -100% - 0 represent cell death. For example, a value of 40 represents 60% growth inhibition. A value of 0 means no net growth occurred over the course of the experiment. A value of -40 indicates 40% of cells at the beginning of the experiment died by the end of the experiment. A value of -100 means all cells are dead at the end of the experiment.
NCI-60 Human Tumor Cell Lines Screen was performed using the standard one-dose NCI protocol, which is described in more detail at https://dtp.cancer.gov/discovery_development/nci-60/default.htm.
Compounds with GIPRCNT values below 10 were considered active. Activity score was based on GIPRCNT using the following formula: […]
Score is 0 for GIPRCNT values of 100 or above, 50 for GIPRCNT values of 0, and 100 for GIPRCNT values of -100.
In the case of `COCC[C@H]1CCC/C=C/[C@@H]2C[C@H](O)C[C@H]2[C@H](O)/C=C/C(=O)O1`, the growth is reported as -64.4% (active).
`C=CCCC(=O)N1C=CC(=O)[C@H](O)[C@@H]1/C=C/c1ccccc1` was tested, and the growth was 34% [100 µM].
In the case of `CN1CCCc2cc(/C=C3/SC(=S)N(CCc4ccc(O)cc4)C3=O)ccc21`, the growth is reported as 112%.
In the case of `COc1cc(C2C3=C(COC3=O)N(CCO)c3cc4c(cc32)OCCO4)cc(OC)c1OC` (stereo not given), the growth is reported as -85.9% (active).
In the case of `CCN(CC)CCCNCc1cc(-c2ccccc2)nc2cc(Cl)ccc12`, the growth is reported as 51.2%.
`c1ccc(CCc2ccccc2-c2cc(-c3ccccc3)on2)cc1` was tested, and the growth was 100%.
For `COc1ccc(C2=CN3CC=CCC3CC2=O)cc1` (stereo not given), the growth was 113%.
`COc1ccc(Nc2ncc(C(N)=O)c(NCCCNC(=O)C3CCC3)n2)cc1` was tested, and the growth was 3.6% (active).
`COC(=O)C1=Nc2ccc(F)cc2/C1=C\c1sc(Nc2ccc(O)cc2)nc1O` was tested, and the growth was 101%.
`Cc1[nH]c(C(=O)Nc2ccc(C(N)=O)cc2NC(C)C)c(Cl)c1Cl` gave a growth of 122%.
For `CN1CCN(CCCOC(=O)c2c3c(n4ccccc24)C(=O)c2ncccc2C3=O)CC1`, the growth was -93.2% (active).
`COc1ccc(OC)c(Nc2nnc(-c3ccc(Cl)cc3)o2)c1` showed a growth of 99.1%.
In the case of `CCCCCCCCCCCCCCCCCCOc1ccccc1CC(=O)OCC[N+]1(C)CCOCC1`, the growth is reported as 65.6%.
`CCn1cc(C(=O)N/N=C/c2ccc(Br)cc2)c(=O)c2cc(F)c(N3CCNC(C)C3)c(F)c21` (stereo not given) showed a growth of 32.1%.
In the case of `C=C(CO)[C@@H]1CC[C@]2(COC3CCCCO3)CC[C@]3(C)[C@H](CC[C@@H]4[C@@]5(C)C=C(C=O)C(=O)C(C)(C)[C@@H]5CC[C@]43C)[C@@H]12` (stereo not given in full), the growth is reported as -60.2% (active).
`C#CCn1cnc2c(Nc3cccc(NC(=O)CCl)c3)ncnc21` showed a growth of 18.6%.
With `Nc1c(C(=O)O)cc(Cl)cc1[N+](=O)[O-]` the growth was 115%.
`O=C(Cn1nnc2ccccc21)Nc1ccc(-c2nc3ccccc3s2)cc1` was tested, and the growth was 105%.
With `CCOC(=O)C1CCN(c2ccc(N3C[C@@H](CNCc4ccc(C(=N)N)cc4)OC3=O)cc2)CC1` the growth was 103%.
For `C=CC(=O)N1CCN(c2ccc3cccc(NC(=O)c4cnc(C)cn4)c3n2)CC1`, the growth was 59.3%.
For `COc1ccc(Cl)cc1Nc1nc(C(F)(F)F)ccc1C(=O)N/N=C/c1ccccc1Cl`, the growth was -59.5% (active).
`O=C(CCCCl)NNc1nccc(Nc2ccc(S(=O)(=O)Nc3ccncc3)cc2)n1` showed a growth of 111%.
In the case of `COc1ccc2cc(Cn3cc[n+](Cc4ccc5ccccc5c4)c3)ccc2c1`, the growth is reported as -66.3% (active).
`CC[C@H](C)[C@H](NC(=O)[C@H](CCCNC(=N)N)NC(=O)[C@H](Cc1c[nH]c2ccccc12)NC(=O)[C@@H](NC(=O)[C@H](CCCCN)NC(=O)[C@H](CCCCN)NC(=O)[C@@H](NC(=O)[C@@H](NC(=O)[C@@H](NC(=O)[C@H](CCCCN)NC(=O)[C@H](Cc1ccccc1)NC(=O)[C@H](CCCCN)NC(=O)[C@H](CCCCN)NC(=O)[C@H](Cc1ccccc1)NC(=O)[C@@H](NC(=O)[C@@H](N)CCCCN)[C@@H](C)CC)[C@@H](C)O)[C@@H](C)CC)[C@@H](C)CC)C(C)C)C(=O)N[C@@H](Cc1ccccc1)C(=O)NCC(=O)N[C@@H](CCCNC(=N)N)C(=O)N[C@@H](Cc1ccccc1)C(N)=O` was tested, and the growth was -55.3% (active).
In the case of `CCC/C(=N\NC(N)=O)C(OC)OC`, the growth is reported as 110%.
`O=C1NC(=C(Cl)Cl)/C(=N/S(=O)(=O)N2CCCCC2)N1` was tested, and the growth was -84.5% (active).
For `COc1cc(/C=C\c2cc(/C=C\c3ccc(O)c(OC)c3)n(C(=O)CNc3ccc(Cl)cc3)n2)ccc1O`, the growth was 90.4%.
`O=C(CBr)CN1C(=O)c2ccccc2C1=O` was tested, and the growth was 101%.
For `C=C1C(=O)O[C@H]2[C@H]1CC/C(Cn1cc(-c3cc(C(F)(F)F)cc(C(F)(F)F)c3)nn1)=C\CC[C@@]1(C)O[C@@H]21`, the growth was -60.4% (active).
`CCOC(=O)c1c(NC(=O)c2ccc(OC)cc2)sc2c(CN(C)C)c(O)ccc12` gave a growth of 55.3%.
For `Cc1ccccc1OCC(O)COc1ccccc1C`, the growth was 98.2%.
In the case of `Cc1cccc(N2CCN(C(=S)c3ccc4c(c3)OCO4)CC2)c1`, the growth is reported as -36% (active).
Work on `COC(=O)C1=C(C)NC(C)=C(C(=O)OCC(C)C)C1c1ccccc1[N+](=O)[O-]` (stereo not given) yielded a growth of 91.1%.
`COc1ccc(/C=C/C(=O)c2cc3c(N)c(C(=O)Nc4ccccc4C)sc3nc2C)cc1` was tested, and the growth was -30.3% (active).
`CCCCCCCCn1ccc2cc(NC(=O)Cn3cc(CN4CCOCC4)nn3)ccc21` was tested, and the growth was 109%.
For `O=C(N/N=C/c1ccc(Cl)cc1Cl)c1ccc2nc(-c3ccc(Cl)cc3)[nH]c2c1`, the growth was -23.9% (active).
For `C[C@@H]1CC[C@@]2(OC1)O[C@H]1C[C@H]3[C@@H]4CC=C5C[C@@H](O[C@@H]6O[C@H](CO)[C@@H](O[C@@H]7O[C@@H](CO)[C@H](O)[C@H]7O)[C@H](O)[C@H]6O[C@@H]6O[C@@H](C)[C@H](O)[C@@H](O)[C@H]6O)CC[C@]5(C)[C@H]4CC[C@]3(C)[C@H]1[C@@H]2C`, the growth was -89.9% (active).
Molecule `CCCCCCC(=O)Nc1ncc(Cc2ccc(C)cc2)s1` has a growth of 16.5%.
In the case of `CCN=C1C=CC(=C(c2ccc(N(C)C)cc2)c2ccc(N(C)C)cc2)c2ccccc21`, the growth is reported as -79% (active).
`CC(O)c1ncc(/C=C2\SC(=S)N(Cc3ccccc3)C2=O)s1` (stereo not given) showed a growth of 96.2%.

Source: PubChem BioAssay (NCI)
